Test results published in PubChem BioAssay (Tox21).
Records with an inconclusive call do not appear. Active and inactive are the calls of the source. Unless noted, calls follow the shape of the dose curve; as a rule, active = well fitted curve in the direction sought with a large enough effect in the repeat runs; inconclusive = weak or mixed curves; inactive = no such curve, though single readings can be large; an effect the other way counts as inactive or inconclusive.

Tests used:
[1] = qHTS assay for small molecule agonists of the p53 signaling pathway (AID 651631; calls by dose curve; also: nearly all actives have a fitted effect of over 15% in size)
Outline: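 Fluorescence intensity from cleaved LiveBLAzer B/G substrate (2 h, room temperature) served as the signal. Beforehand, HCT-116 reporter cells bearing p53 response elements were treated 16 h at 37 °C with DMSO-dissolved compounds.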

[2] = qHTS assay for small molecules that induce genotoxicity in human embryonic kidney cells expressing luciferase-tagged ATAD5 (AID 651632); also: nearly all actives have a fitted effect of over 15% in size
Outline: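 Increased luciferase signal from ATAD5-tagged reporter cells indicates DNA-damage-driven ATAD5 induction. HEK293T cells are treated for 16 hr at 37C before detection with Amplite.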

[3] = qHTS assay for small molecule agonists of the p53 signaling pathway - cell viability (AID 651633; calls by dose curve;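 also: p53RE-bla HCT reporter cells with a stable beta-lactamase p53 reporter; series mostly up to about 83 µM; nearly all actives have a fitted effect of over 30% in size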)
Outline: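 p53RE-bla cells were treated with compound for 16 hours at 37 C. Cytotoxicity was then measured as CellTiter-Glo luminescence after 30 min at room temperature.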

[4] = qHTS assay for small molecules that induce genotoxicity in human embryonic kidney cells expressing luciferase-tagged ATAD5 - cell viability (AID 651634; calls by dose curve; also: nearly all actives have a fitted effect of over 25% in size)
Outline: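 Cytotoxicity counterscreen in HEK293T cells bearing an ATAD5-luciferase reporter: live-cell protease activity measured by CellTiter-Fluor fluorescence after 15.5 hr compound exposure.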

[5] = qHTS assay for small molecule disruptors of the mitochondrial membrane potential - cell viability (AID 720634; calls by dose curve;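 also: human HepG2 liver cancer cells; series mostly up to about 83 µM; nearly all actives have a fitted effect of over 20% in size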)
Outline: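 After overnight attachment at 37 C, HepG2 cells received compound or DMSO vehicle for 1 hr. Viability is then taken from ATP-driven luminescence following a 30 min room-temperature CellTiter-Glo step.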

[6] = qHTS assay to test for compound auto fluorescence at 590 nm (red) in HepG2 cells (AID 720674)
Outline: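 Fluorescence at 590 nm emission following 540 nm excitation was recorded from HepG2 wells one hour after compound transfer, with DMSO-only wells as vehicle and Rose Bengal sodium equivalency as the scale.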

[7] = qHTS assay to test for compound auto fluorescence at 535 nm (green) in HepG2 cells (AID 720675)
[8] = qHTS assay to test for compound auto fluorescence at 460 nm (blue) in HEK293 cells (AID 720678)
Outline: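 Triamterene serves as the blue fluorophore standard. Compound signal at 405/460 nm is read in HEK293 wells (2,000 cells, 10% dialyzed FBS) after overnight treatment at 37C.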

[9] = qHTS assay to test for compound auto fluorescence at 590 nm (red) in HEK293 cells (AID 720679)
Outline: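 We plated HEK293 cells in 10% dialyzed FBS medium, let them adhere for 4-5 hr, then added 23 nL compound. Overnight at 37C and 5% CO2 preceded fluorescence measurement at 540/590nm.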

[10] = qHTS assay to test for compound auto fluorescence at 535 nm (green) in HEK293 cells (AID 720680)
[11] = qHTS assay to test for compound auto fluorescence at 460 nm (blue) in HEK293 cell free culture (AID 720681)
Outline: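 Compounds were added to cell-free DMEM with 10% FBS and fluorescence read directly. The blue channel used 405 nm excitation and 460 nm emission, with triamterene as the reference fluorophore.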

[12] = qHTS assay to test for compound auto fluorescence at 535 nm (green) in HEK293 cell free culture (AID 720682)
Outline: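 Intrinsic compound fluorescence is measured in culture medium containing 10% FBS, with excitation at 485 nm and detection at 535 nm, referenced to fluorescein.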

[13] = qHTS assay to test for compound auto fluorescence at 590 nm (red) in HEK293 cell free culture (AID 720683)
Outline: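 Cell-free wells of DMEM with 10% FBS received compound, and intrinsic fluorescence was read at excitation/emission 540/590 nm. Values expressed as equivalence to Rose Bengal sodium.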

[14] = qHTS assay to test for compound auto fluorescence at 590 nm (red) in HepG2 cell free culture (AID 720684)
Outline: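 Compound was pinned into wells holding MEM with 10% FBS and no cells, and red fluorescence was read at Ex/Em 540/590 nm. Signal is expressed as auto fluorescence equivalency relative to Rose Bengal sodium.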

[15] = qHTS assay to test for compound auto fluorescence at 460 nm (blue) in HepG2 cell free culture (AID 720685)
Outline: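 Compound (23 nL) or DMSO pinned into cell-free MEM with 10% FBS; blue fluorescence read at 405/460 nm excitation/emission, expressed as auto-fluorescence equivalency to triamterene.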

[16] = qHTS assay to test for compound auto fluorescence at 535 nm (green) in HepG2 cell free culture (AID 720686)
[17] = qHTS assay to test for compound auto fluorescence at 460 nm (blue) in HepG2 cells (AID 720687)
Outline: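 HepG2 cells in MEM with 10% FBS, attached overnight at 37 C, were exposed to compound or DMSO for 1 hr at 37 C, 5% CO2. Blue fluorescence was read at 405/460 nm, with triamterene as reference fluorophore.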

[18] = biological target: Glucocorticoid receptor (Homo sapiens) (UniProt P04150); test: qHTS assay to identify small molecule agonists of the glucocorticoid receptor (GR) signaling pathway (AID 720691; active = well fitted activation curve with a large enough effect in the signal ratio in the repeat runs, not every such curve was filed as active; the % refers to the signal ratio)
Outline: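 Agonist mode in a HeLa line carrying a GRE-controlled beta-lactamase reporter. Compounds act for 18 h at 37 C before a 2 h room-temperature FRET substrate step and fluorescence reading.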

[19] = biological target: Glucocorticoid receptor (Homo sapiens) (UniProt P04150); test: qHTS assay to identify small molecule antagonists of the glucocorticoid receptor (GR) signaling pathway (AID 720692; active = well fitted inhibition curve with a large enough effect in the signal ratio in the repeat runs, not every such curve was filed as active; the % refers to the signal ratio)
Outline: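 Cells plated, rested 4 h at 37 C/5% CO2; compounds in DMSO pin-transferred; dexamethasone added to 5 nM final; 18 h at 37 C; B/G FRET substrate added, 2 h room temperature; fluorescence measured.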
% is scaled to controls: 0 for no effect and ±100 for the full control effect.

Chain of Glucocorticoid receptor (Homo sapiens) (P04150 whole entry, looked up): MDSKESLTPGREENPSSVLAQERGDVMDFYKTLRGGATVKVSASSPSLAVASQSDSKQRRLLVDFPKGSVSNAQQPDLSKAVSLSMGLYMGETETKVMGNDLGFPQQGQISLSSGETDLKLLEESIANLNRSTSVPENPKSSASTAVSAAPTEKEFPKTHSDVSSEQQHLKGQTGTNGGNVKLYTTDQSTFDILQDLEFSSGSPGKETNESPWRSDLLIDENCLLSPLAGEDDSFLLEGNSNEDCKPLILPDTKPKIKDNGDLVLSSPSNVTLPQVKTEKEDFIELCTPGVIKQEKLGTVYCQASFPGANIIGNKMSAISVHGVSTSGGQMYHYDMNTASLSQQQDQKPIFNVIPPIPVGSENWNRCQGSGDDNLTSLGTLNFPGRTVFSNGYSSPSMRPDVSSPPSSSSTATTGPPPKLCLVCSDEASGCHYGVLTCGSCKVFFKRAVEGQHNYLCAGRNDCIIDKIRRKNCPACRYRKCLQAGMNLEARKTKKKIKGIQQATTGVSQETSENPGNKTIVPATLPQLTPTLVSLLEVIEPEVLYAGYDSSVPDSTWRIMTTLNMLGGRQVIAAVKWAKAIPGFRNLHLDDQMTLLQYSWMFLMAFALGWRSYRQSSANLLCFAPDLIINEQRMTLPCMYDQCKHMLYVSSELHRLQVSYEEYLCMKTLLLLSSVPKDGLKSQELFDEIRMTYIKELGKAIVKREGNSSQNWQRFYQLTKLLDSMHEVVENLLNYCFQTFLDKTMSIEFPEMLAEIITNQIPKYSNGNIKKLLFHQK

CC(C)(C)S
inactive: Potency [1] | Potency [2] | Potency [3] | Potency [4] | outcome [5] | outcome [6] | outcome [7] | Potency [8] | outcome [9] | outcome [10] | Potency [11] | outcome [12] | outcome [13] | outcome [14] | Potency [15] | outcome [16] | Potency [17] | Potency [18]

CC(=O)Oc1cccc(O)c1
inactive: Potency [1] | Potency [2] | Potency [3] | Potency [4] | outcome [5] | outcome [6] | outcome [7] | Potency [8] | outcome [9] | outcome [10] | Potency [11] | outcome [12] | outcome [13] | outcome [14] | Potency [15] | outcome [16] | Potency [17] | Potency [18]

FC(F)(F)C(F)(F)C(F)(F)C(F)(F)CCI
inactive: Potency [1] | Potency [2] | Potency [3] | Potency [4] | outcome [5] | outcome [6] | outcome [7] | Potency [8] | outcome [9] | outcome [10] | Potency [11] | outcome [12] | outcome [13] | outcome [14] | Potency [15] | outcome [16] | Potency [17] | Potency [18] | Potency [19]

CCCCCCCCCCCCCCN(C)C
inactive: Potency [1] | Potency [2] | Potency [3] | Potency [4] | outcome [5] | fluorescence, relative to Rose Bengal [6] 0.132% [at 18.6 µM] | fluorescence, % of fluorescein control [7] 0.0291% [at 18.6 µM] | fluorescence, % of triamterene [8] -0.142% [at 18.6 µM] | fluorescence, % of fluorescent control [9] 0.0361% [at 18.6 µM] | fluorescence, % of fluorescein [10] 0.0258% [at 18.6 µM] | fluorescence, % of fluorescent control [11] 0.0125% [at 18.6 µM] | activity change [12] -0.0109% [at 18.6 µM] | fluorescence, % of fluorescent control [13] -0.0109% [at 18.6 µM] | fluorescence, % of Rose Bengal [14] -0.054% [at 18.6 µM] | fluorescence, % of fluorescent control [15] -0.025% [at 18.6 µM] | fluorescence, % of fluorescein control [16] -0.0531% [at 18.6 µM] | fluorescence, % of fluorescent control [17] -0.0432% [at 18.6 µM] | Potency [18] | Potency [19]

Cc1ccc(N(CCO)CCO)cc1
inactive: Potency [1] | Potency [2] | Potency [3] | Potency [4] | outcome [5] | outcome [6] | outcome [7] | Potency [8] | outcome [9] | outcome [10] | Potency [11] | outcome [12] | outcome [13] | outcome [14] | Potency [15] | outcome [16] | Potency [17] | Potency [18] | Potency [19]

COc1ccc(C2C(=O)c3ccccc3C2=O)cc1
inactive: Potency [1] | Potency [2] | Potency [3] | Potency [4] | outcome [5] | outcome [6] | outcome [7] | Potency [8] | outcome [9] | outcome [10] | Potency [11] | outcome [12] | outcome [13] | outcome [14] | Potency [15] | outcome [16] | Potency [17] | Potency [18] | Potency [19]

O=C(C(=O)c1ccco1)c1ccco1
inactive: Potency [1] | Potency [2] | Potency [3] | Potency [4] | outcome [5] | outcome [6] | outcome [7] | Potency [8] | outcome [9] | outcome [10] | Potency [11] | outcome [12] | outcome [13] | outcome [14] | Potency [15] | outcome [16] | Potency [17] | Potency [18] | Potency [19]
